# Bioassay records: PubChem BioAssay, National Center for Advancing Translational Sciences (NCATS)
# Shown are actives, neighbours in structure and some others; about 12% of the full set was active somewhere.
# BAZ2B block – qHTS Assay for Inhibitors of BAZ2B; AID 504333, 2011; Bromodomain adjacent to zinc finger domain protein 2B (Homo sapiens), Q9UIF8; 360,000 compounds, 4.4% hits; Potency, µM (top dose mostly 114 µM), for the others: at the highest dose activity change, negative = inhibition, hits mostly inhibitors; AlphaScreen BAZ2B-H3K14Ac peptide displacement; further: on the % scale 0 is the no-effect control and ±100 the full control effect; nearly all actives have a fitted effect of over 60% in size
#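 AlphaScreen luminescence quantifies BAZ2B engagement of H3K14Ac peptide; the protein and biotinylated peptide are both at 50 nM final, buffer PBS pH 7.4 with 0.01% Tween-20, all steps at room temperature.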
# G9a block – qHTS Assay for Inhibitors of Histone Lysine Methyltransferase G9a | Histone-lysine N-methyltransferase EHMT2 (Homo sapiens), Q96KQ7 | G9a H3K9 monomethylation, AlphaScreen, 2 h | Potency, µM (series often up to 102 µM), for inactives: at the top dose activity, negative = inhibition, usual class: inhibitors | 350,000 compounds, 8.8% hits; further: on the % scale 0 is the no-effect control and ±100 the full control effect; nearly all actives have a fitted effect of over 75% in size
# Target sequence (Q96KQ7 913-1193 limits assumed): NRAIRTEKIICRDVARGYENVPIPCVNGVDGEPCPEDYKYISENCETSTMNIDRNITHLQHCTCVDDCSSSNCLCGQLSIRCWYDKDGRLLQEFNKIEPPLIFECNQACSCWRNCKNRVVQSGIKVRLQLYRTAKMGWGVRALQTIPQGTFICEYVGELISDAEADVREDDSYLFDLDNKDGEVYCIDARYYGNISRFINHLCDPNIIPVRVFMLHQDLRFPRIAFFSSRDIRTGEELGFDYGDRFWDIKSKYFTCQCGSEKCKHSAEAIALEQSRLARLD
#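 Step 1: enzyme (final 20 nM) with compound, 15 min RT. Step 2: substrate peptide 500 nM and SAM 20 uM, 2 h RT. Step 3: anti-H3K9me1 antibody and AlphaScreen beads, 10 min, then plate read.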
# JMJD2A Tudor inh – qHTS Assay for Inhibitors of JMJD2A-Tudor Domain. AlphaScreen JMJD2A-Tudor / H3K4me3 peptide binding. Potency, µM (series often up to 114 µM), inactives show at the highest dose activity change, negative = inhibition, hits mostly inhibitors. 390,000 compounds, 4.4% hits. AID 504339, 2011; further: on the % scale 0 is the no-effect control and ±100 the full control effect; nearly all actives have a fitted effect of over 50% in size
# TDP1 block – qHTS Assay for Inhibitors of Tyrosyl-DNA Phosphodiesterase (TDP1); recombinant TDP1, AlphaScreen DNA substrate cleavage; Potency, µM (doses to about 130 µM), for the others: at the highest dose activity change, negative = inhibition, actives largely listed as inhibitors; Tyrosyl-DNA phosphodiesterase 1 (Homo sapiens), Q9NUW8; 350,000 compounds, 0.28% hits; further: on the % scale 0 is the no-effect control and ±100 the full control effect; nearly all actives have a fitted effect of over 40% in size
#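 Steps: enzyme plus compound, 15 min RT; add biotin/phosphotyrosine-FITC oligonucleotide (15 nM final), react 5 min; add donor/acceptor beads (10 ug/ml final), 10 min; read AlphaScreen. Tdp1 at 1 nM final.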
# HP1b chromo inh – HTS for Inhibitors of HP1-beta Chromodomain Interactions with Methylated Histone Tails | Chromobox protein homolog 1 (Homo sapiens), P83916 | AlphaScreen HP1-beta / biotin-H3K9me3 peptide binding | Potency, µM (top dose mostly 114 µM), for the others: at the highest dose activity change, negative = inhibition, usual class: inhibitors | 390,000 compounds, 0.56% hits | AID 540317, 2011; further: nearly all actives have a fitted effect of over 70% in size
# Target sequence (P83916 whole entry, looked up): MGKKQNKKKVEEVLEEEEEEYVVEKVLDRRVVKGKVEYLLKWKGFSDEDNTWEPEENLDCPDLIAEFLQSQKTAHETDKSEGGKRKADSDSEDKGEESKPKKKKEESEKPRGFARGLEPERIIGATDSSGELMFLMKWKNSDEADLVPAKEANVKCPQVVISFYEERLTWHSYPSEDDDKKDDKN
#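 HP1-beta protein (50 nM final) preincubated 30 min at room temperature with biotinylated H3(1-18)K9me3 peptide (50 nM) in PBS pH 7.4, 0.01% Tween-20, then compound added for 30 min. AlphaScreen streptavidin donor/nickel chelate acceptor beads (10 ug/mL final), 30 min dark, luminescence read.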
# Sfp inh – qHTS Assay for Inhibitors of Bacillus subtilis Sfp phosphopantetheinyl transferase (PPTase); AID 1490, 2009; 310,000 compounds, 3.5% hits; 4'-phosphopantetheinyl transferase ffp (Bacillus subtilis), Q9F4F7; Potency, µM, for inactives: largest response in the series, negative = inhibition, hits mostly inhibitors; Biochemical Sfp PPTase activity, qHTS;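 further: the enzyme is Sfp with the accession as filed and its product quenches rhodamine fluorescence; 0% = enzyme reaction without inhibitor and -100% = no enzyme wells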
#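 After 15 min at room temperature with compound, 15 nM Sfp received 5 uM rhodamine-CoA plus 12.5 uM BHQ-2-ybbR (50 mM Hepes pH 7.6, 10 mM MgCl2). Rate came from the fluorescence difference over 30 min, ex 525/em 598 nm.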
# * hit, by the source's call; ? = inconclusive; . = no result shown; ! = not confirmed by another sample; [ ] = dose if it differs, or a comment. The call rests on the fitted dose curve; in most records, active means well fitted curve in the direction sought with a large enough effect; inconclusive means small, poorly fitted or top-dose-only effect, or another doubt; inactive means no such curve, though single readings can be large; an effect the other way counts as inactive or inconclusive. Potency means the concentration at half of the fitted maximal effect.
SMILES,BAZ2B block,G9a block,JMJD2A Tudor inh,TDP1 block,HP1b chromo inh,Sfp inh
O=C(O)/C(=C\c1ccc(Cl)cc1)c1ccc(S(=O)(=O)N2CCCC2)s1,?,?,-24.1%,.,7.1%,.
CN1CCN(C(=O)CSc2nnc(COc3ccc(Cl)cc3)o2)CC1,8.5%,12.4%,4.9%,10.0%[0.0935 µM],2.2%,7.8%
O=[N+]([O-])c1ccc2[nH]c(=S)sc2c1,.,.,50.1µM*,.,?,.
O/C(=C\c1nc2ccccc2nc1/C=C(\O)c1ccccc1)c1ccccc1,4.47µM*,?,?,5.3%,-16.2%,39.8µM*
O=C(NCc1ccc(Cl)cc1)N1CCN(S(=O)(=O)c2ccccc2)CC1,-2.7%,50.1µM*,-12.2%,1.3%,-14.0%,8.0%
C[C@@H]1O[C@@H](OC[C@@H]2O[C@H](Oc3c(-c4ccc(O)cc4)oc4cc(O)cc(O)c4c3=O)[C@@H](O)[C@H](O)[C@H]2O)[C@H](O)[C@H](O)[C@H]1O,.,.,-21.5%,6.2%,21.1%,.
O=C(CCn1nc(-c2ccccc2)ccc1=O)NCCCN1CCCCCC1,79.4µM*,.,?,6.7%,15.0%,-14.0%
COc1ccc(C2NC(=O)NC(C)=C2C(C)=O)cc1 (stereo not drawn),2.6%,12.6µM*,-16.2%,6.7%,18.3%,-7.2%
N#CC(C#N)=C(Nc1ccccc1)c1ccccc1,-11.4%,1.7%,-13.1%,7.0%,15.0%,-11.4%
Cc1cccc(N2C(=O)C3C4C=CC(C5CC45)C3C2=O)n1 (stereo not drawn),-17.2%,33.3%,-5.4%,8.2%,16.9%,12.1%
Cc1nc(SCC(=O)Nc2ccc(OCc3ccccc3)cc2)n[nH]1,21.9%,.,4.5%,6.1%,43.9%,5.1%
O=C(COC(=O)c1ccc(Cl)c(S(=O)(=O)N2CCCCC2)c1)NCCc1ccccc1,30.3%,-28.3%,-6.9%,-6.6%,40.8%,.
CCOc1ccc(NC(=O)CC(NCc2ccccn2)C(=O)O)cc1 (stereo not drawn),1.41µM*,?,11.2µM*,10.8%,41.8%,17.9%
O=C(Cc1ccccc1)NCCS(=O)(=O)N1CCN(c2ccccc2)CC1,6.5%,50.1µM*,-19.2%,-3.7%[0.505 µM],1.5%,.
Cc1ccc(S(=O)(=O)Nc2nc(-c3ccccc3)cs2)cc1,?,?,-32.9%,.,-15.4%,17.5%
CC(C)CCN1CCN(Cc2nc3c(s2)CCCC3)CC1CCO (stereo not drawn),3.8%,-4.8%,-12.8%,0.0%,21.5%,15.2%
COc1cccc(CN2CCNC(=O)C2CC(=O)N(C)CC2CCOCC2)c1OC (stereo not drawn),-22.1%,?,0.8%,0.0%,16.0%,3.7%
Cc1ccc(NC(=O)N/C=C/c2ccco2)cc1,79.4µM*,?,50.1µM*,-13.2%,-11.0%,?
CCNC(=S)NNC(=O)c1ccccn1,3.16µM*,-10.6%,25.1µM*,-3.8%,36.6%,-9.3%
COc1ccc(Nc2ccccc2N)cc1,35.5µM*,15.8µM*,44.7µM*,5.9%,?,-29.6%
S=C(NCCCc1cnc[nH]1)NCCCN(Cc1ccccc1)c1ccc(Br)cn1,.,.,56.2µM*,.,.,.
Cc1ccc(C)c(-n2c(-c3ccncc3)n[nH]c2=S)c1,-20.2%,15.8µM*,11.2µM*,5.2%,27.3%,1.4%
N#C/C(=C\c1c[nH]c2ccccc12)C(=O)NC1CC1,-8.5%,.,-7.6%,.,16.3%,-0.1%
COc1cc(/C=N/NC(=O)/C(=C\c2ccc3c(c2)OCO3)NC(=O)c2ccccc2)ccc1O,-7.7%,-9.3%,-6.6%,2.3%,-4.9%,-16.4%
CN(C)S(=O)(=O)c1cccc(NC(=O)c2cncc(Br)c2)c1,9.4%,4.5%[59 µM],-20.0%,0.0%,20.2%,?
SMILES,BAZ2B block,G9a block,JMJD2A Tudor inh,TDP1 block,HP1b chromo inh,Sfp inh
Cn1cccc1CNCc1ccccc1Cl,-38.2%,-7.7%[2.33 µM],?,7.8%,0.1%,2.3%
CCCc1n[nH]c(=S)n1Cc1ccco1,5.7%,?,5.01µM*,.,30.4%,?
CN(CC1CCCO1)S(=O)(=O)c1ccc(C(=O)Nc2ccc(S(N)(=O)=O)cc2)cc1 (stereo not drawn),-34.0%,32.6%,-14.4%,6.6%,31.2%,5.9%
CCOc1ncccc1C(=O)N1CCN(c2cc(Cl)ccc2C)CC1,-9.0%,7.5%,50.1µM*,-1.2%,-22.9%,6.3%
CCCC(=O)Nc1cc(C(=O)O)ccc1Sc1ccc(C)cc1,1.5%,44.7µM*,-11.6%,-2.7%,34.5%,-9.7%
O=C1C(Cl)=C(NCCN2CCOCC2)C(=O)c2ccccc21,-37.5%,?,-35.0%,.,?,1.1%
COc1ccccc1S(=O)Cc1ccc(C(=O)NC2CCCC2)o1 (stereo not drawn),11.4%,28.2µM*,-11.0%,-1.3%,54.9%,-20.9%
COCCOC(=O)C(C#N)c1nc2ccccc2nc1N1CCCC1 (stereo not drawn),-31.5%,?,-23.6%[57.1 µM],3.8%,-5.3%,13.9%
CC(C)OP(=O)(OC(C)C)/C(C=O)=N\Nc1ccc([N+](=O)[O-])cc1,-29.7%,-40.9%,-18.9%,.,14.1%,12.8%
Cc1ccc(C(=O)Nc2cccnc2N2CCN(C)CC2)cc1,-14.0%,?,-14.8%,-3.5%,21.3%,16.0%
COC(=O)c1cc(NC(=O)c2oc(=O)c3ccccc3c2-c2ccccc2)cc(C(=O)OC)c1,.,3.5%[59 µM],-15.0%,-2.3%,10.0%,.
CC1CCCC(C)N1C(=O)COC(=O)CSc1ccc(C(N)=O)cc1[N+](=O)[O-] (stereo not drawn),0.8%,44.7µM*,-21.9%,.,-3.8%,.
CC(C)(C)C1C/C(=C/c2ccccn2)C(=O)/C(=C/c2ccccn2)C1 (stereo not drawn),?,?,-10.3%[11.4 µM],3.7%,15.3%,?
CC1=C(C(=O)OCc2ccccc2)C(c2ccc(N(C)C)cc2)NC(=O)N1 (stereo not drawn),?,10µM*,?,5.2%,-23.7%,2.0%
CC(=O)c1cccc(NC(=O)C(C)n2c(=O)cc(-c3ccccc3)c3c(C)nn(C)c32)c1 (stereo not drawn),-15.8%,-1.7%[59 µM],-25.0%,7.1%,-19.0%,.
Cc1nc(-c2ccccc2)sc1-c1ccc(SCC(=O)NCc2ccc(F)cc2)nn1,-6.5%,-4.7%[59 µM],-14.7%,7.7%,12.2%,.
